# Source: the supplement of paper PMC6555819
# Experiments:
# Assay in all cases: PBM binding z-score (relative to random genomic background probes); higher = stronger binding; sequences stand for … in GC…GCGATTGACAGCGTAGAATGAAGG
# [1] = tested on: FXR:RXRa (NR concentration 270 nM, RXRa partner concentration 90 nM)
# In short: (§1)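 On custom Agilent 4×180K arrays, double-stranded probes with 34-nt variable regions carried direct-repeat seeds, single-nucleotide variants, half-site ablations or random human genomic background. Ligand-free nuclear receptor dimers were applied for 1 h, and binding was read with antibodies against each partner (one per run). Binding z-scores come from regression-normalized fluorescence, with the random background probes as reference.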
# [2] = tested on: LXRa:RXRa (NR concentration 270 nM, RXRa partner concentration 90 nM)
# In short: as §1
# [3] = tested on: LXRa homodimer (NR concentration 270 nM)
# In short: as §1
# [4] = tested on: LXRb:RXRa (NR concentration 270 nM, RXRa partner concentration 90 nM)
# In short: as §1
# [5] = tested on: LXRb homodimer (NR concentration 270 nM)
# In short: as §1
# [6] = tested on: PPARa:RXRa (NR concentration 270 nM, RXRa partner concentration 90 nM)
# In short: as §1
# [7] = tested on: PPARg:RXRa (NR concentration 180 nM, RXRa partner concentration 90 nM)
# In short: as §1
# [8] = tested on: PPARg:RXRa 270nM:90nM, anti-RXR (NR concentration 270 nM, RXRa partner concentration 90 nM)
# In short: as §1
# [9] = tested on: PPARg:RXRa 30nM:10nM, anti-RXR (NR concentration 30 nM, RXRa partner concentration 10 nM)
# In short: as §1
# [10] = tested on: PPARg:RXRa 90nM:30nM, anti-RXR (NR concentration 90 nM, RXRa partner concentration 30 nM)
# In short: as §1
Sequence,PBM binding z-score [1],PBM binding z-score [2],PBM binding z-score [3],PBM binding z-score [4],PBM binding z-score [5],PBM binding z-score [6],PBM binding z-score [7],PBM binding z-score [8],PBM binding z-score [9],PBM binding z-score [10]
CCTACTGCGCCAAAAAGGTCATTGATGCCGATAA,4.02,4.8,4.24,4.54,1.52,4.78,1.47,3.17,1.18,2.45
TCTTGTAGATCAAGCAGGTTATGAAAGCCTGAGT,0.147,0.219,-0.495,0.124,-0.429,0.732,-0.162,1.27,2.34,1.89
TCTAGTTGGGCAAAGGTCACACACTCGAAATGCG,5.48,5.45,3.14,5.08,0.789,6.58,10.4,9.73,9.07,10.3
TCGAGTAGGTTACCAATGGGGCATTCTGCTTTCT,0.0174,1.11,-0.471,0.975,-0.712,1.33,0.0267,1.1,0.935,0.902
CGAACAAGGTCAGAACAGGACAGTGAAGGATGAT,4.33,3.42,0.289,2.42,0.289,3.91,3.09,3.2,1.12,1.95
TCGAGTAGGGTACCAATGGGGCATTCAGCTTTCT,-0.419,-0.00421,-0.466,0.0817,-0.885,0.453,-0.266,0.942,0.889,0.836
CGGACTAGGTCATCCAGGACAGTGAATACATTGA,3.64,2.45,0.39,1.81,-0.227,4.22,6.64,5.63,3.03,4.87
ATATGTAGATTATCGGGTCATTCAGTTTGCGCAT,2.14,2.5,1.98,2.47,0.87,2.81,1.63,1.77,0.662,1.31
CCGACTGGGGCAAGGTTACCGTAACGCACAGCCA,0.11,0.127,-0.449,0.456,-1.12,1.87,2.6,3.45,0.963,2.8
TCTCGGAGCACACGAAGGTCAGAGCTTTCCAGAG,0.286,0.742,-0.215,0.706,-1.73,1.7,0.118,1.06,1.04,0.995
CCTGACGGGTCACTCCAGGTTATAGCATCGGAGT,3.43,7.46,1.51,4.58,-0.132,3.79,1.84,2.43,0.306,1.44
AGAACGAGGGCACGATGAGTTGATAGCAGAGTAG,0.874,0.721,-0.147,0.286,-0.796,2.29,2.6,2.02,0.778,1.51
CCGAGTAGGTTATGGGGCAGTCAGGCAACGGTGA,0.0419,0.326,-0.0975,0.378,-0.292,1.76,2.58,3.74,1.39,3.3
TCTGCTAGGTCAGTTGGTCAGCTATCGAGCTGCC,0.915,0.538,-0.72,0.193,0.35,1.26,0.224,1.72,1.21,1.45
TCTAGCAGGCCAGAGGGTCCCTCAAGAGGTACGG,-1.21,-0.594,-0.832,-1.08,-1.75,-0.293,0.254,1.14,1.15,0.873
CCGACTGGGGCAAGGTTGCCATAACGCACAGCCA,-0.306,-0.375,-0.461,-0.29,-1.05,0.601,1.87,2.77,0.553,2.2
TCTATTAGTTGATTACGGCAACCGAAACAGCGGA,0.899,0.638,0.651,0.546,0.998,0.921,0.134,1.95,3.63,3.1
TGTCAAAGTTCAAAGGTAGCGTAAGTATCCACAC,6.72,6.04,4.44,4.05,1.42,5.57,8.17,7.45,4.48,7.05
CCTAGCAGACCAGGGTCACTCAAGCATTTCGCTT,2.1,1.88,-0.131,2.25,-0.581,3.23,0.556,1.21,-0.525,0.444
ATCTCTAGGTAACCAAGCTCAGTGAATGCCGAAC,0.0567,-0.156,-0.0842,-0.416,0.643,0.0797,0.181,0.28,-0.0374,0.235
AATACAGGGTCATAGTAGGCCAGAGTACGCACAG,7.09,6.14,2.31,4.62,1.5,5.82,6.42,5.33,2.62,4.34
CCTAATGGGCCATTCAGAGGTCATTGATCATATG,2.75,4.67,6.94,4.05,1.04,3.68,1.37,2.27,0.458,1.54
CAAACTAGGTCACCGGAAGGCCAAAGTCCGCATG,4.53,3.53,0.418,2.46,0.121,5.08,8.65,7.5,4.66,7.3
AGAATGAGGTTACCAAAAATCAGGGAAACGCTTG,1.63,2.73,-0.193,1.54,-0.426,3.2,2.49,2.98,0.857,2.25

Sequence,PBM binding z-score [1],PBM binding z-score [2],PBM binding z-score [3],PBM binding z-score [4],PBM binding z-score [5],PBM binding z-score [6],PBM binding z-score [7],PBM binding z-score [8],PBM binding z-score [9],PBM binding z-score [10]
TCAGCTAGGTCAACGATGGTCAGCTAATCTGCTA,3.13,2.34,-0.215,1.41,-0.491,3.2,2.64,2.95,2.5,2.66
ATACCAAGGTGACCGTGAGGTCGTTGATACTAAC,3.38,2.05,0.765,2.02,-0.023,2.4,1.44,1.39,0.228,0.726
TCGAGTAGGTTCGGGGCATTCAGAATGGCGTCGA,-0.238,-0.318,-0.554,-0.184,-1.07,0.187,-0.622,0.0439,0.452,0.234
AACTCTAGGTAAAAGTTCAGTGAATCCCGAGGAT,1.13,1.42,1.21,0.973,0.00492,4.2,7.44,7.64,6.5,8.32
CAGCCTAGGTCAGGGCCAGTATTGGAGGAACGTT,1.65,0.996,-0.403,0.567,-1.11,2.03,0.396,0.87,-0.497,0.402
TCATATAGGTAATATAGGTGAAAGTCGGCATCTA,0.703,1.07,0.157,0.856,0.102,2.92,3.31,3.65,4.1,3.94
TGAATGAGGTTAAAGAGCAGGGAACGTGGCGTCG,2.98,2.56,-0.586,1.45,0.129,4.23,4.98,6.01,4.52,5.96
CCTACTGGGCCAAAAAGGTCATTGAAGCCGATAA,3.74,4.35,2.77,4.22,0.158,4.79,3.38,4.24,1.31,3.47
CTACCAAGGTGAACATGGTCGTTGATTACTATTC,0.63,0.673,-0.0625,1.05,-0.345,1.73,0.829,0.843,0.0499,0.359
TAGCCTATGTCATGCGGGCCAGTATAGTGTCGGC,-0.542,-0.522,-0.975,-0.937,-0.855,-0.683,0.11,-0.476,-0.612,-0.433
ACTATTAGGTGACTTAGGGCAACCGATACGACGC,0.616,0.424,0.428,0.142,0.261,1.27,1.85,1.34,0.448,0.872
ACTTACGGGACAACGAGGTTATAGCACGCGTATA,0.442,0.645,0.447,0.958,0.473,1.08,1.01,0.442,0.295,0.32
GGAACGAGGGCAAGTTGATGGCAGAGTTTGATGG,0.782,0.592,-0.0865,-0.0137,-0.434,1.55,0.994,0.903,-0.146,0.602
CCTAGCTGGCCAATCTGGGTCACTCAAGGCTTGA,0.656,0.35,-0.714,0.665,-1.32,2.6,1.43,1.89,-0.389,1.26
TAGCCTAGGTCATTCAGGGGCCAGTAGAGAAAGC,4.49,3.73,0.592,3.1,1.16,3.64,1.7,2.31,0.562,1.53
TCGAGTAGGTTCCCAATGGGGCATTCAGCTTTCT,-0.431,-0.384,-0.577,-0.1,-1.76,-0.101,-0.771,0.361,0.7,0.426
CCCACTGGGCCACGAAAGGTCATTGATTCAGTGA,3.78,5.11,5.17,4.22,0.369,4.8,4.92,4.99,1.85,3.53
TCATATAGGTAAAAGGTGAAAGTGGGTGTGGTAA,2.2,2.19,0.716,2.45,0.97,5.49,9.05,8.74,8.47,9.1
TTACCAAGGTGAACGTCGTTGATCCCTCTGTAGA,0.766,0.802,-0.455,1.01,-0.681,1.99,0.984,1.25,0.514,1.07
GCTAGCAGGCCAGTTGGGTCACTCAATGACGGGC,-0.488,-0.319,-0.976,-0.381,-1.51,0.54,0.164,0.0245,-0.726,-0.378
CAAACTAGGTCACGAATGGTCAAAGTCGAATGAC,4.48,5.29,0.845,3.46,0.546,5.82,9.24,7.45,5.7,7.36
GCGACTGGGGCAAATCAGGTTACCATAAGGTTGG,0.683,0.358,-0.1,0.749,-0.654,1.73,1.28,1.07,-0.18,0.553
CAAACTAGGTCAAGAGGCCAAAGTCCGCTTCCCG,3.54,2.84,0.509,1.81,-0.0945,4.7,7.87,6.59,4.48,6.47
TCTAGTTGGTCAATGGTCACACACTCGAAATGCG,0.812,0.861,0.28,0.966,0.461,1.74,2.89,4.7,4.08,4.79
